# According to PubChem BioAssay AID2284181 (EPA ToxCast):
# Inconclusive results are not listed. Activity calls are given as the source filed them. Rule for the calls: active = hit-call score of the fitted dose curve at least 0.9, where 1 is the maximum; inconclusive = response in the unintended direction; inactive = score below 0.9.
# Target: human Serotonin Receptor 5-HT1A, HTR1A (gene 3350) (UniProt P08908)
# Assay: ERF_FR_GPCR_hHTR1A: Eurofins (ERF) G Protein-Coupled Receptor (GPCR) Radioligand Binding LeadHunter Assay for human Serotonin Receptor 5-HT1A Agonism, conducted at France lab site
# Procedure: ERF_FR_GPCR_hHTR1A is a biochemical, single-readout assay that uses extracted gene-proteins in a cell-free assay. Measurements were taken 1 hour after chemical dosing in a 96-well plate. See 5-HT1A Human Serotonin GPCR Binding (Agonist Radioligand) Assay, Cerep.ERF_FR_GPCR_hHTR1A is an assay component calculated from the ERF_FR_GPCR_hHTR1A assay. It is designed to measure radioligand binding using a type of binding reporter as detected by scintillation counting with radiometry technology.Data from the assay component ERF_FR_GPCR_hHTR1A was analyzed at the assay endpoint, ERF_FR_GPCR_hHTR1A, in the positive analysis fitting direction relative to DMSO as the negative control and baseline of activity. Using a type of binding reporter, gain-of-signal activity can be used to understand changes in binding as they relate to gene HTR1A. To generalize the intended target to other relatable targets, this assay endpoint is annotated to the gpcr intended target family, where the subfamily is serotonin.
# Human cells are incubated for 60 minutes at room temprature with [3H]8-OH-DPAT ligand (0.5 nM) and 8-OH-DPAT as control inhibitor. Test Sample Requirements: Minimum for 1) Screen: 60 ul of 10 mM stock -OR- 1 mg (pre-weighed) for 10 uM final testing. 2) Dose Response: 90 ul of 10 mM stock -OR- 1 mg (pre-weighed) for a top concentration at 10 uM.
# human Serotonin Receptor 5-HT1A, HTR1A (gene 3350), sequence (P08908 whole entry, looked up): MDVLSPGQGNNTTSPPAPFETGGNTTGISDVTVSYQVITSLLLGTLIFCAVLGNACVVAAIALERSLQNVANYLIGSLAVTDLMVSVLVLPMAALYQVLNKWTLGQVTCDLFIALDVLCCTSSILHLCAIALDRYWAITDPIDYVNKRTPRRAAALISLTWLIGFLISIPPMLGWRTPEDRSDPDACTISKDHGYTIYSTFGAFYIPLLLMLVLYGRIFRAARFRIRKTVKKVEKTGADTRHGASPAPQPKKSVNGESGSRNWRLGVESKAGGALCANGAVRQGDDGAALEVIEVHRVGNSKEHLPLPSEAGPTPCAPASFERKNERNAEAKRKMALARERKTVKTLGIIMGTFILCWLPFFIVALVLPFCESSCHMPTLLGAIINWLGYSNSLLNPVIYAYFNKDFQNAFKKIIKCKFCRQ
Compound,AC50,outcome
COc1cc(/C=C/C(=O)CC(=O)/C=C/c2ccc(O)c(OC)c2)ccc1O,2010 nM (active),
CCCCC[C@H](O)CC(=O)CCc1ccc(O)c(OC)c1,,inactive
O=C(/C=C/c1ccc(O)cc1)CC(=O)/C=C/c1ccc(O)cc1,,inactive
